Experimental data published in paper PMC10812921, “Transcriptional Coactivator BOB1 (OBF1, OCA-B) Modulates the Specificity of DNA Recognition by the POU-Domain Factors OCT1 and OCT2 in a Monomeric Configuration”.

Assays:
[1] = target: POU1 (OCT1 POU domain) (human, UniProt P14859 260-458); experiment: EMSA-SELEX-seq; no BOB1; 20 mM Tris-HCl pH 7.6, 140 mM NaCl, 10% glycerol, 0.5 mM EDTA, 0.05% Triton X-100, 0.1 mg/mL BSA, 0.1 mg/mL poly(dI-dC), 5 mM DTT, room temperature, 20 min; high values mean tight binding; settings: protein: recombinant; dsDNA, one strand shown
Sequence of POU1 (OCT1 POU domain) (P14859 260-458): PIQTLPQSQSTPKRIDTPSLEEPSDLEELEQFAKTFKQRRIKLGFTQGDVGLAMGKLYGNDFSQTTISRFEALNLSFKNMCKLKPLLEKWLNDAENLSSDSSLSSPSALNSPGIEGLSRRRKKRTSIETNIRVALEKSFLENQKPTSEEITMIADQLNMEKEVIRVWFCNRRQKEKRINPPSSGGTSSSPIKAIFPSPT
Method in brief: (§1)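 Binding preference is the percentage of sequenced 8-mers matching a motif pattern. Tagged POU-domain proteins expressed in E. coli BL21 were purified under denaturing conditions and renatured. For binding, 30 ng protein met 300 ng of a PCR-amplified double-stranded random 35-nt library, with or without 28 ng coactivator protein, in 20 μL Tris–HCl pH 7.6 binding buffer for 20 min at RT. Complex bands were cut from native 6% PAGE, eluted and PCR-amplified over four rounds, then Illumina-sequenced.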

[2] = target: T1, POU2 (OCT2 POU domain) (human, UniProt P09086 175-386); experiment: as above; settings: protein: recombinant; dsDNA, one strand shown
T1 sequence: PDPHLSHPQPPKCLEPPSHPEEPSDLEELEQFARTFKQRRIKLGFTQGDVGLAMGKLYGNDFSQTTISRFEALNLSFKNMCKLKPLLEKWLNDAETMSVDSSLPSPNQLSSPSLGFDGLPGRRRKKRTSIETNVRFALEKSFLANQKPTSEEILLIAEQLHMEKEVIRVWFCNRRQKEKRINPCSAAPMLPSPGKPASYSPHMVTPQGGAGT
Method in brief: as §1

[3] = target: POU1 (OCT1 POU domain);BOB1 (OBF1, OCA-B) (human;human, UniProt P14859;Q16633 260-458;1-256, |); experiment: EMSA-SELEX-seq; with BOB1 (ternary complex band); 20 mM Tris-HCl pH 7.6, 140 mM NaCl, 10% glycerol, 0.5 mM EDTA, 0.05% Triton X-100, 0.1 mg/mL BSA, 0.1 mg/mL poly(dI-dC), 5 mM DTT, room temperature, 20 min; high values mean tight binding; settings: protein: recombinant;recombinant; copies: 1;1; dsDNA, one strand shown
Method in brief: as §1

[4] = target: T2, POU2 (OCT2 POU domain);BOB1 (OBF1, OCA-B) (human;human, UniProt P09086;Q16633 175-386;1-256, |); experiment: as above; settings: protein: recombinant;recombinant; copies: 1;1; dsDNA, one strand shown
T2 sequence 1: T1 sequence
T2 sequence 2: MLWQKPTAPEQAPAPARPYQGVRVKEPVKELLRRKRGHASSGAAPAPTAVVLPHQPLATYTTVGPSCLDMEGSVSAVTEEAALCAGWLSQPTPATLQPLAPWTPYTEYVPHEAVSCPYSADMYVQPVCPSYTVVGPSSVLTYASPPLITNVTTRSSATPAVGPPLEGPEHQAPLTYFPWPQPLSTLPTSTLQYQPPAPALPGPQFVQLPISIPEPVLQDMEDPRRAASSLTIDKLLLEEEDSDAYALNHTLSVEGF
Method in brief: as §1

Sequence | binding signal [1] | binding signal [2] | binding signal [3] | binding signal [4]
AAGGGAAA | 0.196 % of ANNNNAAN 8-mers | 0.146 % of ANNNNAAN 8-mers | 0.255 % of ANNNNAAN 8-mers | 0.136 % of ANNNNAAN 8-mers
AGCAAAAC | 0.0481 % of ANNNNAAN 8-mers | 0.0449 % of ANNNNAAN 8-mers | 0.0792 % of ANNNNAAN 8-mers | 0.0446 % of ANNNNAAN 8-mers
ATTTTAAT | 0.672 % of ANNNNAAN 8-mers | 0.679 % of ANNNNAAN 8-mers | 0.258 % of ANNNNAAN 8-mers | 0.221 % of ANNNNAAN 8-mers
AACGTAAG | 0.0301 % of ANNNNAAN 8-mers | 0.0351 % of ANNNNAAN 8-mers | 0.0336 % of ANNNNAAN 8-mers | 0.0305 % of ANNNNAAN 8-mers
ACACTAAT | 0.0568 % of ANNNNAAN 8-mers | 0.0811 % of ANNNNAAN 8-mers | 0.0316 % of ANNNNAAN 8-mers | 0.0438 % of ANNNNAAN 8-mers
AGCTGAAC | 0.0156 % of ANNNNAAN 8-mers | 0.0196 % of ANNNNAAN 8-mers | 0.0176 % of ANNNNAAN 8-mers | 0.019 % of ANNNNAAN 8-mers
ACGGGAAA | 0.0492 % of ANNNNAAN 8-mers | 0.0564 % of ANNNNAAN 8-mers | 0.0496 % of ANNNNAAN 8-mers | 0.0586 % of ANNNNAAN 8-mers
ACAGCAAA | 0.0248 % of ANNNNAAN 8-mers | 0.0213 % of ANNNNAAN 8-mers | 0.0359 % of ANNNNAAN 8-mers | 0.0347 % of ANNNNAAN 8-mers
AAGTCAAT | 0.0667 % of ANNNNAAN 8-mers | 0.0731 % of ANNNNAAN 8-mers | 0.0535 % of ANNNNAAN 8-mers | 0.0677 % of ANNNNAAN 8-mers
ACCGCAAT | 0.0164 % of ANNNNAAN 8-mers | 0.019 % of ANNNNAAN 8-mers | 0.0199 % of ANNNNAAN 8-mers | 0.0264 % of ANNNNAAN 8-mers
ATGATAAT | 0.513 % of ANNNNAAN 8-mers | 0.582 % of ANNNNAAN 8-mers | 0.138 % of ANNNNAAN 8-mers | 0.135 % of ANNNNAAN 8-mers
AGCAAAAG | 0.0442 % of ANNNNAAN 8-mers | 0.0322 % of ANNNNAAN 8-mers | 0.062 % of ANNNNAAN 8-mers | 0.0429 % of ANNNNAAN 8-mers
ACTAGAAT | 0.0473 % of ANNNNAAN 8-mers | 0.061 % of ANNNNAAN 8-mers | 0.0589 % of ANNNNAAN 8-mers | 0.0438 % of ANNNNAAN 8-mers
ACTCCAAC | 0.0126 % of ANNNNAAN 8-mers |  | 0.0113 % of ANNNNAAN 8-mers | 0.0198 % of ANNNNAAN 8-mers
AGAGAAAG | 0.0442 % of ANNNNAAN 8-mers | 0.0501 % of ANNNNAAN 8-mers | 0.0375 % of ANNNNAAN 8-mers | 0.038 % of ANNNNAAN 8-mers
ACACCAAT | 0.0187 % of ANNNNAAN 8-mers | 0.0173 % of ANNNNAAN 8-mers | 0.0168 % of ANNNNAAN 8-mers | 0.019 % of ANNNNAAN 8-mers

Sequence | binding signal [1] | binding signal [2] | binding signal [3] | binding signal [4]
ATGATAAC | 0.0339 % of ANNNNAAN 8-mers | 0.0489 % of ANNNNAAN 8-mers | 0.0332 % of ANNNNAAN 8-mers | 0.0479 % of ANNNNAAN 8-mers
ATAAGAAT | 0.114 % of ANNNNAAN 8-mers | 0.143 % of ANNNNAAN 8-mers | 0.0886 % of ANNNNAAN 8-mers | 0.0892 % of ANNNNAAN 8-mers
AATTAAAA | 0.364 % of ANNNNAAN 8-mers | 0.399 % of ANNNNAAN 8-mers | 0.156 % of ANNNNAAN 8-mers | 0.151 % of ANNNNAAN 8-mers
ACCCAAAA | 0.0214 % of ANNNNAAN 8-mers | 0.015 % of ANNNNAAN 8-mers | 0.0246 % of ANNNNAAN 8-mers | 0.0206 % of ANNNNAAN 8-mers
AAACTAAT | 0.104 % of ANNNNAAN 8-mers | 0.129 % of ANNNNAAN 8-mers | 0.0808 % of ANNNNAAN 8-mers | 0.0925 % of ANNNNAAN 8-mers
AGCGGAAC | 0.0183 % of ANNNNAAN 8-mers | 0.0224 % of ANNNNAAN 8-mers | 0.0129 % of ANNNNAAN 8-mers | 0.0157 % of ANNNNAAN 8-mers
AGCAGAAT | 0.0435 % of ANNNNAAN 8-mers | 0.0621 % of ANNNNAAN 8-mers | 0.0511 % of ANNNNAAN 8-mers | 0.0561 % of ANNNNAAN 8-mers
ACTGGAAA | 0.0362 % of ANNNNAAN 8-mers | 0.0328 % of ANNNNAAN 8-mers | 0.0375 % of ANNNNAAN 8-mers | 0.0429 % of ANNNNAAN 8-mers
ATGCTAAG | 0.149 % of ANNNNAAN 8-mers | 0.156 % of ANNNNAAN 8-mers | 0.0777 % of ANNNNAAN 8-mers | 0.0726 % of ANNNNAAN 8-mers
ATCGTAAG | 0.0343 % of ANNNNAAN 8-mers | 0.0449 % of ANNNNAAN 8-mers | 0.0379 % of ANNNNAAN 8-mers | 0.0388 % of ANNNNAAN 8-mers
ATAGGAAC | 0.0339 % of ANNNNAAN 8-mers | 0.0449 % of ANNNNAAN 8-mers | 0.0375 % of ANNNNAAN 8-mers | 0.0545 % of ANNNNAAN 8-mers
ATCACAAT | 0.045 % of ANNNNAAN 8-mers | 0.0518 % of ANNNNAAN 8-mers | 0.039 % of ANNNNAAN 8-mers | 0.0487 % of ANNNNAAN 8-mers
AGCCCAAG | 0.0111 % of ANNNNAAN 8-mers |  | 0.0129 % of ANNNNAAN 8-mers | 0.0124 % of ANNNNAAN 8-mers
AGATGAAG | 0.0328 % of ANNNNAAN 8-mers | 0.0368 % of ANNNNAAN 8-mers | 0.0316 % of ANNNNAAN 8-mers | 0.0297 % of ANNNNAAN 8-mers
ACCTGAAC | 0.021 % of ANNNNAAN 8-mers |  | 0.0113 % of ANNNNAAN 8-mers | 0.0215 % of ANNNNAAN 8-mers
AGGTAAAC | 0.0534 % of ANNNNAAN 8-mers | 0.0558 % of ANNNNAAN 8-mers | 0.0792 % of ANNNNAAN 8-mers | 0.0537 % of ANNNNAAN 8-mers
